tested on: T1, PCTK1; conditions: concentration: 1 μM,replicates: in singlicate; n = 1
T1 construct: gene CDK16
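Also: KINOMEscan kinase panel screen.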

Going from CS(=O)(=O)Nc1ccc(-c2ccnc3[nH]ccc23)cc1 [GSK993273] to CC(C)c1nc(-c2cccc(NS(=O)(=O)c3ccccc3)c2)c(-c2ccnc(Nc3ccc4c(c3)CN(C)CC4)n2)s1 [GSK1649598], the “%Inh” value rises from 15% to 100%.

First: O=C(Nc1cccc(C(F)(F)F)c1)c1cccc(Oc2ccc3nccn3n2)c1
Second: O=C(Nc1n[nH]c2cc(-c3ccco3)ccc12)C1CC1 [SB-737447]
The “%Inh” value of the first is lower: 21% for the first, 36% for the second.

O=C(NOCC1CC1)c1cc(Br)c(F)c(F)c1Nc1ccc(I)cc1Cl and OCCn1cc(-c2cnc3nnn(Cc4ccc5ncccc5c4)c3n2)cn1 are the same in “%Inh” value: 0% for the first, 0% for the second.

From article PMC5540273 (PLoS ONE, 2017)
